4 compounds from PubChem BioAssay (NCATS) can be followed below.

Records with an inconclusive call do not appear. Entries that show only a call come without a potency. Active and inactive are the calls of the source. Calls come from the whole dose curve; as a rule, active = well fitted inhibition curve with a large enough effect; inconclusive = small, poorly fitted or top-dose-only effect; inactive = no such curve, though single readings can be large or run the other way.

The subject of one assay is Zika virus NS2B-NS3 protease (unlinked complex). Kind of assay: Primary screen GU Rhodamine qHTS for Zika virus inhibitors: Unlinked NS2B-NS3 protease assay (AID 1347159). Note: nearly all actives have a fitted effect of over 60% in size. Particulars: Recombinant ZIKV NS2B-NS3 protease, Rhodamine110 substrate fluorescence; series mostly up to 107 µM. The procedure, abridged: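 Enzyme 25 nM in Tris-HCl pH 8.0 + 0.01% Tween 20; compounds up to 114 microM, 15 min RT dark; + Rhod110 substrate 1.5 microM; read t0 and 15 min; delta fluorescence → % inhibition → 4-parameter Hill fit.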
Take `O=c1[nH]cnc2c1ncn2[C@@H]1O[C@H](CO)[C@@H](O)[C@H]1O`: the Potency result was “inactive”.

On to `O=C(CCCN1CCN(c2ccccn2)CC1)c1ccc(F)cc1`, for which the Potency result was “inactive”.

With `CC(C)(C)C(=O)C(Oc1ccc(Cl)cc1)n1ccnc1` (configuration not stated), the Potency entry was “inactive”.

Turning to `Cc1cccc(Nc2cc(Cl)nc(SCC(=O)O)n2)c1C`, the Potency entry is “inactive”.

For a further assay, the system named is Zika virus NS2B-NS3 protease (linked construct). Kind of assay: Primary screen NINDS Rhodamine qHTS for Zika virus inhibitors (AID 1347160). Note: nearly all actives have a fitted effect of over 55% in size. Particulars: purified NS2B-NS3 protease, Rhodamine110 substrate fluorescence; series mostly up to 57.1 µM. The procedure, abridged:
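Enzyme (25 nM, linked NS2B-NS3) was preincubated 15 min with compound in 10 mM Tris-HCl pH 8.0, 0.01% Tween 20. Rhodamine110 substrate (1.5 microM) was then added and fluorescence read at start and after 15 min.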
Regarding `O=c1[nH]cnc2c1ncn2[C@@H]1O[C@H](CO)[C@@H](O)[C@H]1O`, the Potency entry is “inactive”.

Regarding `O=C(CCCN1CCN(c2ccccn2)CC1)c1ccc(F)cc1`, the Potency result was “inactive”.

Turning to `CC(C)(C)C(=O)C(Oc1ccc(Cl)cc1)n1ccnc1` (configuration not stated), the Potency entry is “inactive”.
